MITF primary = blocks human microphthalmia-associated transcription factor. AlphaScreen MITF homodimerization, bead proximity signal. 650,000 tested, 0.91% active. inhibition, % at 2.6 µM; in the data active means inhibition above about 50%;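 further: 0% = vehicle wells with protein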
Target sequence (O75030 whole entry, looked up): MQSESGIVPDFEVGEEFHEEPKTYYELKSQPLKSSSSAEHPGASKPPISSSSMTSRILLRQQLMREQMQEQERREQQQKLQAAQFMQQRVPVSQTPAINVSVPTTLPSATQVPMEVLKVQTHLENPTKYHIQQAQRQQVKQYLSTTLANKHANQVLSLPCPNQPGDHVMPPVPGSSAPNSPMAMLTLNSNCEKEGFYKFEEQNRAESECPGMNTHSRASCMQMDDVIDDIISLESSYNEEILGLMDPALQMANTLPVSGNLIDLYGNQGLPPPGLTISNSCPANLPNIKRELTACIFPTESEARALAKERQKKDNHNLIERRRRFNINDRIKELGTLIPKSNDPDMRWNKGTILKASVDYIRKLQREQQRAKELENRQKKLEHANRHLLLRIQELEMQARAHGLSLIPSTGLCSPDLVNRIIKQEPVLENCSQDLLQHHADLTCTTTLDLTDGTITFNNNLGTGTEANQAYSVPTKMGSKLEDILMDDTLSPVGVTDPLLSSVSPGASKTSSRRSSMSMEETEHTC
FBW7 act = activators of human E3 ligase FBW7; 650,000 tested, 0.13% active; AlphaScreen FBW7–phospho-cyclin E peptide binding, activator screen; AID 1259310; normalized activity (activation), % at 26.1 µM; Q969H0; in the data active means normalized activity above about 1.9%;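 further: purified mutant Fbw7 with reduced substrate affinity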
GPR151 activ = activates the human receptor GPR151 | Q8TDV0 | PathHunter beta-arrestin GPR151 cells, luminescence | activation, % at 11.2 µM | 650,000 tested, 1% active; in the data active means activation above about 4.9%;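 further: 0% = median of compound wells and 100% = cells with positive control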
TEAD-YAP block = TEAD-YAP interaction inhibition; HEK-TIYL cells, TEAD-Gal4/YAP UAS-luciferase luminescence; inhibition, % at 9.12 µM; 640,000 tested, 1.4% active; in the data active means inhibition above about 32%;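 further: 0% = median of test compound wells and 100% = reference inhibitor wells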
MITF inh conf = confirmation of human MITF inhibitors | shares compounds with MITF primary | AlphaScreen MITF homodimerization, biotin/His-MITF beads | inhibition, % at 2.6 µM | 4,700 tested, 16% active | AID 1259372;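 active means inhibition above a cutoff derived from the DMSO control wells, cut at about 28% in these data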;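 further: 0% = MITF dimer wells with DMSO only; inhibitors lower the bead chemiluminescence by keeping MITF from dimerizing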
AlphaScreen DR = optically interferes with AlphaScreen signal in dose response; shares compounds with MITF primary; AlphaScreen optical interference counterscreen, cell-free; IC50, µM; 480 tested, 6% active; AID 1259373; call rule not given here
AS interf ctr = counter-screen: compounds optically interfering with AlphaScreen. shares compounds with MITF primary. LysRS AlphaScreen counterscreen, signal interference, triplicate. inhibition, % at 2.6 µM. 4,700 tested, 7.6% active;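 active means inhibition above a cutoff derived from the DMSO control wells, cut at about 30% in these data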
* = called active by the depositor; i = inactive; x = no result shown; ! = a repeat was not active. Rows were chosen to be rich in hits. Some 3.4% of all compounds tested hit in one or more screens of this group.

SMILES	MITF primary	FBW7 act	GPR151 activ	TEAD-YAP block	MITF inh conf	AS interf ctr	others
CC(C)NC(=O)CSc1nc(-c2ccco2)cc(C(F)(F)F)n1	-9	0	0	3	x	x
COc1ccc(CN2CCN(C3CCC(C)CC3)CC2)c(OC)c1 (configuration not stated)	69*	0	0	7	4	15
CC(C)(C)C(=O)N1CCC(c2nc3c(nnn3Cc3ccccc3)c(=O)[nH]2)CC1	71*	0	-1	4	9	11
CNC(=O)COc1ccc(NS(=O)(=O)c2cc(-c3n[nH]c(=O)c4ccccc34)ccc2C)cc1	18	0	-1	6	x	x
CN1CC(=O)N2CCN(Cc3cnn(-c4cccc(F)c4)c3)C[C@@H]2C1=O	-4	0	0	-14	x	x
Cc1cc(=O)[nH]c(N/N=C/c2c3ccccc3cc3ccccc23)n1	51*	0	-2	-1	24	-4
CS(=O)(=O)N1CCN(Cc2ccccc2[N+](=O)[O-])CC1	11	1	1	13	x	x
O=P(O)(O)C(Sc1ccc(Cl)cc1)P(=O)(O)O	96*	0	2	x	106*	-8	AlphaScreen DR=>6.5
COc1ccccc1CN1CCN(Cc2cccc3ccccc23)CC1	85*	0	-2	7	4	12
Clc1cc2c(c3ncccc13)OCN(Cc1cccnc1)C2	94*	-1	0	84*	96*	100*
Cc1cc(Cl)c(OCCOCCN2CCNCC2)c(Cl)c1	90*	0	3	3	18	11
COC(=O)c1c(NC(=O)CCCOc2ccc(C)cc2)sc2c1CCCC2	78*	0	0	8	0	8
CC(C)n1cnc2c(Nc3ccc(Oc4ccccc4)cc3)nc(-c3ccc(C(N)=O)cc3)nc21	19	0	0	18	x	x
COc1ccc2cc3c(N)nn(C(=O)c4ccncc4)c3nc2c1	-21	0	1	22	x	x
COc1ccc(CCNc2ncnc3[nH]ncc23)cc1	-2	0	2	25	x	x
NC(=O)Cn1cnc2sc3c(c2c1=O)CCC3	66*	0	0	-6	60*	3	AlphaScreen DR=>6.5
COc1cccc(CN2CCN(Cc3cccc(OC)c3OC)CC2)c1	74*	0	0	-2	17	19
Cc1ncc(CO)c(/C=N/Nc2nc3ccccc3o2)c1O	65*	-1	-1	11	19	47*
COC(=O)CSc1nnc(-c2cnccn2)n1C	65*	0	0	-4	36*	11	AlphaScreen DR=>6.5
CSc1ccccc1N=CC1=C(O)CC(c2ccccc2)CC1=O (configuration not stated)	13	0	0	5	x	x
CCc1cc2c(cc3c(=O)n(CC(=O)N(CC)Cc4ccccc4)ncn32)s1	71*	0	1	2	13	9
COC(=O)c1ccc(Cn2c([N+](=O)[O-])cnc2C)cc1	78*	0	-1	-2	-16	-3
CN1CCN(C2CCN(S(=O)(=O)c3ccccc3)CC2)CC1	59*	0	0	6	6	14
COCc1nc2ccccc2n1CCc1noc(-c2ccccc2OC)n1	95*	0	-1	2	4	-7
COc1cccc(N2C(=O)CN(C(=O)c3cc(C)nc4ccc(C)cc34)CC2C)c1 (configuration not stated)	3	0	-1	4	x	x
SMILES	MITF primary	FBW7 act	GPR151 activ	TEAD-YAP block	MITF inh conf	AS interf ctr	others
Cc1ccc(NC(=O)CSc2nc3nc(C)c(Cc4c(F)cccc4Cl)c(C)n3n2)cc1	-4	0	3	5	x	x
CCN1CCCC1CNCc1csc(-c2ccc(Cl)cc2)n1 (configuration not stated)	57*	0	0	-10	-2	5
CCOc1cc(CN2CCN(Cc3ccccc3F)CC2)ccc1OC	65*	0	-1	-7	-15	-2
COC(=O)C1=C(C)n2nnnc2NC1c1cc2ccccc2o1 (configuration not stated)	77*	0	1	11	10	18
CN1CCN(C(=O)C2CCCN(S(=O)(=O)N3CCCCC3)C2)CC1 (configuration not stated)	65*	0	-1	-7	-2	0
CC(NC(=O)/C=C/c1ccc(Cl)cc1)c1ccccc1 (configuration not stated)	7	0	0	2	x	x
COCCNCCOCCOc1ccc(C)cc1[N+](=O)[O-]	58*	0	-1	-8	11	10
CN(C(=O)CC1CCCCC1)c1nnc(-c2ccncc2)s1	12	0	0	-6	x	x
CSc1cccc(NC(=O)C2CCCC2)c1	6	0	1	-8	x	x
C=CCOc1ccc(/C=C2\C(=O)N(CCCOC)C(C)=C2C(=O)OC)cc1	0	0	0	0	x	x
O=C(c1ccc([N+](=O)[O-])cc1)N1CCSC1c1ccc([N+](=O)[O-])cc1 (configuration not stated)	12	0	2	-3	x	x
O=C(NCc1ccccc1)NC1(C(=O)N2CCCC2)CCCCC1	68*	-1	-1	-1	9	32*
O=C(Nc1ccccn1)NC12CC3CC(C1)CC(c1ccc([N+](=O)[O-])cc1)(C3)C2	-2	0	2	-14	x	x
C=CCc1cc(C)ccc1OCCOCCNCCN(C)C	51*	0	0	-4	7	20
CCCNC(=O)Cn1cnc2sc(C(=O)NCC(=O)OCC)c(C)c2c1=O	-10	0	-2	-8	x	x
CC1=C(C(=O)N2CCOCC2)C(c2ccc(Cl)cc2)n2c(nc3ccccc32)N1 (configuration not stated)	7	0	0	-11	x	x
COCC(=O)NNC(=S)Nc1ccc(Cl)c(Cl)c1	-26	0	1	-7	x	x
O=C1C2C(C(=O)N1c1ccc(Br)cc1)N1CCCN1C2c1ccc(F)cc1 (configuration not stated)	65*	0	2	8	5	9
CCc1nc2sc(C(c3ccc(OC)c(OC)c3)N3CCCCC3)c(O)n2n1 (configuration not stated)	-13	0	0	-2	x	x
Cc1cc(=O)[nH]c2nnc(SCC(=O)NCc3ccc4c(c3)OCO4)n12	13	1	-2	8	x	x
COc1c(O)cc(O)cc1O	72*	0	-2	-14	60*	-1	AlphaScreen DR=>6.5
Cc1nc(C)n(-c2ccc(Nc3nccc(-c4ccc5ccccc5c4)n3)cc2)n1	17	1	0	27	x	x
CC(C)n1cnc2c(NCc3cccnc3)nc(Nc3ccnn3C)nc21	-3	0	0	-4	x	x
O=C(CSc1nc2ccccc2n1S(=O)(=O)c1ccc(Br)cc1)NC1CCCCC1	-7	0	0	2	x	x
Cc1ccc(/C=N/NC(=O)COc2ccc(Cl)cc2[N+](=O)[O-])s1	16	0	2	6	x	x

Screening data: PubChem BioAssay, The Scripps Research Institute Molecular Screening Center
